Source: PubChem BioAssay AID652104 (National Center for Advancing Translational Sciences (NCATS), 2013)
Several values for one entry are separate records, joined by “and”; a condition that tells them apart may be missing. Identical values can stand only once. The whole screen tested about 410,000 compounds, of which about 7,200 (1.8%) were called active. Not shown: some 7% with an inconclusive outcome. The sample holds actives, similar compounds and a random draw of the others, so the mix is not that of the screen. Calls come from the whole dose curve; as a rule, active = well fitted activation curve with a large enough effect; inconclusive = small, poorly fitted or top-dose-only effect, or another doubt; inactive = no such curve, though single readings can be large or run the other way. The source holds several records for some structures; these can differ, active in one and inactive in another.

Assay: qHTS of TDP-43 Inhibitors; note: nearly all actives have a fitted effect of over 50% in size; for growth rescue (activation): % of control where 0% means no effect
Details: TDP-43 expressing yeast growth rescue, BacTiter-Glo, 24 h; series mostly up to 46.1 µM; growth rescue (activation): at the top concentration
How it was run: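 Luminescence from BacTiter-Glo reports growth of TDP-43-expressing yeast after 24 hr at 30 deg C with compound. Cells were raffinose-pregrown to mid-log, then seeded in galactose medium at OD600=0.02.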
Potency is the fitted concentration of half-maximal effect.

Structure (SMILES)	Potency	growth rescue (activation)
Cc1ccc2nc(-c3ccc(O)cc3)c(Nc3ccc4c(c3)OCO4)n2c1	–	21.7% (inactive)
CC(C)(C)Nc1c(-c2cccs2)nc2ccccn12	–	-18.1% (inactive)
COc1ccc(/C(N)=N/OC(=O)CCCc2ccccc2)cc1	22.4 µM (active)	–
COc1ccc(-c2onc(C)c2C)cc1S(=O)(=O)NCC1CCN(Cc2cccc(F)c2)CC1	–	9.63% (inactive)
Cc1ccc(Cn2c(C)c3cnn(CC(=O)NCc4ccccc4)c(=O)c3c2C)cc1	–	8.7% (inactive)
Cn1c(SCC(=O)NC2CCCCC2)nnc1-c1cc2ccccc2o1	–	-2.43% (inactive)
Cc1nn(C(=O)c2c(F)cccc2F)c(C)c1S(=O)(=O)N1CCOCC1	–	21.3% (inactive)
CC(C)Oc1c(Br)cc(Br)cc1/C=N/NC(N)=S	–	18% (inactive)
COc1cccc(N2CCN(C3CC(=O)N(c4ccc(Cl)cc4)C3=O)CC2)c1 (centres undefined)	–	9.45% (inactive)
Cc1cccn2c(=O)c3cc(C(=O)NC(C)c4ccccc4)c(=N)n(CCCO)c3nc12 (centres undefined)	–	-8.98% (inactive)
Cc1ccc(OCC(=O)Nc2ccc(Cl)c(-c3nc4ccccc4[nH]3)c2)cc1C	22.4 µM (active)	–
Cc1cccc(C)c1NC(=O)N1CC(C)OC(C)C1 (centres undefined)	–	-20.1% (inactive)
Cc1ccc(Sc2ccc(NC(=O)c3ccc(F)cc3)cc2C#N)cc1	–	-20.1% (inactive)
COc1ccc(-c2cn3c(C)c(C(=O)Nc4cc(C)cc(C)c4)sc3n2)cc1	–	27.2% (inactive)
CCOC(=O)C1=C(CC)OC(N)=C(C#N)C1c1ccc(F)cc1F (centres undefined)	–	-18.5% (inactive)
Cc1nn(-c2ccccc2)c(-n2cccc2)c1C(=O)O	–	2.82% (inactive)
CCCn1c2ccccc2c2cnn(CC(=O)N(CC)c3cc(C)ccc3C)c(=O)c21	–	-19.8% (inactive)
COc1cc(NC(=O)CSc2ccc(-c3cccnc3)nn2)cc(OC)c1	–	-17.4% (inactive)
O=C(Nc1ccc(F)cc1F)c1cnn(-c2ccc(F)cc2)c1-n1cccc1	–	19.2% (inactive)
Cc1cccc(NC(=O)c2cc3c(C)nn(-c4ccccc4)c3s2)c1	35.5 µM (active)	–
COC(C/C=C/C(=O)[C@@H](C)OCc1ccccc1)OC	20 µM (active)	–
CCCSc1nc2sc3c(c2c(=O)n1-c1cccc(Br)c1)CC(C)(C)OC3	–	5.65% (inactive)
CC(=O)Nc1ccc(-c2ccnc3c2CC(C(=O)NC(C)C)O3)cc1 (centres undefined)	–	22.5% (inactive)
COc1ccc2c(Sc3ccc(C)cc3)c(C(=O)NC(C)c3ccccc3)[nH]c2c1 (centres undefined)	–	4.22% (inactive)
CC1Cc2cc(S(=O)(=O)CCC(=O)NCc3ccc(Cl)cc3)ccc2N1C(=O)C1CC1 (centres undefined)	–	3.43% (inactive)

Structure (SMILES)	Potency	growth rescue (activation)
Cc1oc2ncnc(N3CCOCC3)c2c1C(=O)NCCc1ccccc1	–	20.6% (inactive)
CCCCN(CC)CCCNC(=O)c1nn(C)c2c1CS(=O)(=O)c1ccccc1-2	–	1.93% (inactive)
Cc1ccc(C)c(Cn2c(C)c(CNCc3ccc(F)cc3)c(C(=O)O)c2C)c1	–	0.0365% (inactive)
COc1ccc(-c2nc(CCNC(=O)c3ccc(Br)o3)cs2)cc1	12.6 µM (active)	–
O=C(c1c(F)cccc1Cl)N1CCN(S(=O)(=O)c2ccc3c(c2)OCCCO3)CC1	14.1 µM (active)	–
COc1ccc(C(=O)NCC(c2ccc(N(C)C)cc2)N2CCc3ccccc32)c(OC)c1 (centres undefined)	–	7.72% (inactive)
Cc1ccc(CN2CCC(CNC(=O)c3cnn(-c4ccccc4Cl)c3C3CCN(C(=O)OC(C)(C)C)CC3)CC2)cc1	–	0% (inactive)
CCn1c2ccccc2c2cc(CC(N)=O)ccc21	–	7.64% (inactive)
Cc1c(C(N)=O)sc2ncn(CCOc3ccccc3)c(=O)c12	–	1.28% (inactive)
COc1ccc(-c2csc(C(O)c3cccc(Cl)c3)n2)cn1 (centres undefined)	25.1 µM (active)	–
O=C(CCCn1c(=O)c2cccn2c2cccnc21)NCc1ccc(F)cc1	–	6.44% (inactive)
COc1cccc(C2=CC(=O)C[C@H](c3ccc(OC)c(OC)c3)C2)c1	15.8 µM (active)	–
CCOCc1nnc(NC(=O)CCC2CCCCC2)s1	–	8.74% (inactive)
CCOC(=O)c1cc(-c2ccc(OC)c(S(=O)(=O)Nc3ccc(OC)cc3OC)c2)on1	–	14.4% (inactive)
Cc1cccc(CNS(=O)(=O)c2ccc(-c3cnc(C4CC4)o3)cc2)c1	inactive and 12.6 µM (active)	–
CCOc1ccc(N(CC)S(=O)(=O)N2CCCC(C(=O)NCc3ccc(Cl)cc3)C2)cc1 (centres undefined)	–	-15.1% (inactive)
COc1ccc(NC(=O)CN(C)C(=O)c2ccc(NC3CC3)c([N+](=O)[O-])c2)cc1	–	-18.7% (inactive)
O=C(Cn1cc(SCc2ccccc2)c2ccccc21)N1CCCCC1	–	0% (inactive)
CCc1ccccc1NC(=O)/C(=C/c1ccccc1)c1ccccc1	–	-2.9% (inactive)
O=C(COc1ccc2ccc(=O)oc2c1)NCC(O)c1ccccc1 (centres undefined)	–	8.96% (inactive)
COc1ccc2oc(-c3ccc(C)c(NC(=O)c4sc5ccccc5c4Cl)c3)nc2c1	–	-4.39% (inactive)
Cc1ccc(Cl)cc1N1CCN(C(=O)c2cn(C)c3ccc(S(=O)(=O)N(C)C4CCCCC4)cc3c2=O)CC1	–	-6.86% (inactive)
COc1cccc(CNC(=O)C(=O)NCC(c2cccs2)S(=O)(=O)c2ccccc2)c1 (centres undefined)	–	-8.15% (inactive)
Cc1cccc(CCNS(=O)(=O)c2ccc(S(=O)(=O)NC3CCCC3)cc2)c1	–	-9.75% (inactive)
COc1ccccc1C1=CC(=O)C[C@H](c2ccc(F)cc2)C1	15.8 µM (active)	–

Structure (SMILES)	Potency	growth rescue (activation)
Cc1ccc(C(=O)N2CCc3cc(CNC(=O)c4ccc(Br)cc4)ccc32)cc1	–	-9.12% (inactive)
Cc1ccccc1NC(=O)CN1C(=O)C(C)(C)c2ccccc21	–	21.2% (inactive)
COc1ccc(-c2nc3ccc(Br)cn3c2Cc2ccc(C)cc2)cc1OC	15.8 µM (active)	–
O=C(COC(=O)c1cccc(Cl)c1Cl)NC1CCCCCC1	–	5.99% (inactive)
COc1ccc(Cl)cc1-c1cc(C(=O)Nc2cc(OC)c(OC)c(OC)c2)[nH]n1	–	0% (inactive)
COc1cccc(NC(=O)C(=O)NCC(c2ccc3c(c2)OCO3)N2CCN(C)CC2)c1 (centres undefined)	–	2.35% (inactive)
CCOC(=O)C1=C(c2ccccc2)Nc2ncnn2C1c1ccc(Cl)cc1 (centres undefined)	–	-5.42% (inactive)
Cc1cc(Br)cn2c(Cc3ccccc3C(F)(F)F)c(C3CCCCC3)nc12	–	-0.49% (inactive)
NS(=O)(=O)c1ccc(CCNC(=O)CCCCCn2c(=O)[nH]c3ccccc3c2=O)cc1	–	10.1% (inactive)
CCCC(=O)N1CCC1(C)C(=O)NS(=O)(=O)c1ccc(Cl)cc1 (centres undefined)	–	20.4% (inactive)
Cc1cccc(N2CCN(c3c(CN4CCCC4)c(=O)oc4ccccc34)CC2)c1C	–	9.53% (inactive)
COC(=O)c1c(-c2ccc(C)cc2)csc1N	12.6 µM (active)	–
O=S(=O)(NCc1ccc(Cl)cc1Cl)c1cccs1	8.91 µM (active)	–
Cc1ccc(C)c(Cn2c(C(=O)O)c(CNCc3cccs3)c3ccccc32)c1	–	15.9% (inactive)
C#Cc1cc(N2CCN(C(=O)c3ccoc3)CC2)n2nc(-c3cccc(Cl)c3)cc2n1	22.4 µM (active)	–
CCOC(=O)/C(=C\c1ccc([N+](=O)[O-])cc1)C(=O)c1cc(C(C)=O)c(Nc2ccccc2)s1	–	3.18% (inactive)
O=C(/C=C/c1cn(CC(O)CN2CCc3ccccc32)c2ccccc12)c1ccc(Br)cc1 (centres undefined)	–	-30.3% (inactive)
CCOc1ccc(-c2ccc(SCC(=O)N3CCOCC3)nn2)cc1	–	-8.68% (inactive)
CCOC(=O)c1cc(NC(=O)c2ccc(F)cc2)c(=O)n2c1oc1ccccc12	–	19% (inactive)
COc1ccc2c(c1)Cc1sc(NC(=O)c3ccccc3Br)nc1-2	–	28.2% (inactive)
COc1cccc(CNC(=O)C2CCN(S(=O)(=O)c3ccc4c(ccn4C)c3)CC2)c1	–	25.2% (inactive)
CCOC(=O)c1ccc(N2C(=O)CC(N3CCN(C(=O)c4ccccc4)CC3)C2=O)cc1 (centres undefined)	–	10.1% (inactive)
COc1cccc(CC(=O)N2CCCC(CCC(=O)N3CCN(c4ccccn4)CC3)C2)c1 (centres undefined)	–	10.6% [at 9.22 µM] (inactive)
Nc1nc(NCC2CCCO2)nc(Nc2ccccc2F)c1[N+](=O)[O-] (centres undefined)	–	-0.227% (inactive)
CCOC(=O)CSc1ncc(-c2cccc(Cl)c2)cn1	–	-12.5% (inactive)

Structure (SMILES)	Potency	growth rescue (activation)
CC1CN(C(=O)N2CCC(C(=O)NCc3ccco3)CC2)c2cc(Cl)ccc2O1 (centres undefined)	–	0% (inactive)
O=C(Cn1c(=O)n(-c2ccc(F)cc2)c(=O)c2sccc21)Nc1cccc(C(F)(F)F)c1	–	7.37% (inactive)
COc1ccc(CC(=O)Nc2ccc(-c3nc4ccccc4s3)c(C)c2)cc1	–	23.4% (inactive)
O=C(CN1CCSc2ccccc21)N1CCN(c2ccccc2)CC1	–	29.6% (inactive)
CC1CCN(C(=O)c2ccc(S(=O)(=O)Cc3cc(F)ccc3F)c([N+](=O)[O-])c2)CC1	11.2 µM (active)	–
O=C(OCc1ccc(-c2ccccc2)cc1)c1cccc(O)c1	–	-90.7% (inactive)
O=C(CSc1nccn1-c1ccc(F)cc1)Nc1cccc2ccccc12	17.8 µM (active)	–
COc1ccc(NC(=O)C(=O)NCc2ccco2)cc1	–	19% (inactive)
CCOc1ccc(C(=O)N2CCN(CCc3ccccn3)CC2)cc1	–	19.5% (inactive)
COc1cc(CNC(=O)c2cc3n(n2)CCCN(Cc2cccc(F)c2)C3=O)cc(OC)c1OC	–	11.2% (inactive)
O=C(CSc1ccc(-c2ccc(-n3cccn3)cc2)nn1)Nc1ccc([N+](=O)[O-])cc1	–	12.4% (inactive)
CC(C)Cn1c(-c2ccc(S(=O)(=O)N3CCOCC3)cc2)csc1=Nc1cc(Cl)ccc1Cl	–	11.8% (inactive)
COc1ccc(OCC(=O)NCCS(=O)(=O)N2CCN(c3ccc(F)cc3)CC2)cc1	–	-10.2% (inactive)
OCc1cnc(SCc2ccc(F)cc2)n1Cc1ccc(F)cc1	–	-17.8% (inactive)
O=C(/C=C/c1ccc(Cl)c([N+](=O)[O-])c1)c1cccnc1	3.16 µM (active)	–
CCCCC(CC)CNC(=O)C1CCN(S(=O)(=O)c2cccc3nsnc23)CC1 (centres undefined)	–	-7.96% (inactive)
CCCCNC(=O)c1ccc(-n2c(=S)[nH]c3ccccc3c2=O)cc1	–	5.1% (inactive)
CCOc1ccc(/C=C(\C#N)c2nc3ccccc3c(=O)[nH]2)cc1OC	–	29% (inactive)
CC(=O)Nc1cc(C(=O)NCc2ccc(F)cc2)ccc1Sc1ccc(F)cc1	31.6 µM (active)	–
COc1ccc(Br)cc1CNC(=O)c1cc(=O)[nH]c2ccc(S(=O)(=O)N3CCCC3)cc12	–	18.9% (inactive)
CN(C(=O)CSc1nc2ccc(NC(=O)COc3ccccc3)cc2s1)c1ccccc1	–	27.4% (inactive)
CCOC(=O)C1CCN(CCC(=O)Nc2cccc(C)c2)CC1	–	7.09% (inactive)
Cn1c(=O)c2c(n3c4ccccc4nc13)NC(=O)CC2c1cccc(Cl)c1 (centres undefined)	–	-15.9% (inactive)
CCC1CCCCN1C(=O)Cn1c(=O)n(CCCCCC(=O)NCc2ccccc2)c(=O)c2sccc21 (centres undefined)	inactive	–
